SW480 rereplic: A quantitative high throughput screen for small molecules that induce DNA re-replication in SW480 colon adenocarcinoma cells; SW480 DNA re-replication, Hoechst DNA content imaging, 48 h; Potency, µM (top dose mostly 46.1 µM), inactives show at the highest dose re-replication activation, most hits filed as activators; hit rate 1.8% among 340,000; AID 624297, 2012; also: % of control where 0% means no effect; nearly all actives have a fitted effect of over 55% in size
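DNA re-replication was detected as more nuclei of elevated Hoechst intensity after 48 hr exposure to compound (23 nL pinned per well of 250 cells).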
TSG101-PTAP inh: qHTS Assay for Iinhibitors of HIV-1 Budding by Blocking the Interaction of PTAP/TSG101; Tumor susceptibility gene 101 protein (Homo sapiens), Q99816; Fluorescence polarization, FITC-PTAP peptide / Tsg101 binding; Potency, µM (series often up to 115 µM), for inactives: at the highest dose activity change, negative = inhibition, actives largely listed as inhibitors; 340,000 tested, under 10 active; AID 493005, 2010; active = well fitted inhibition curve with a large enough effect in the main read-out, with a control signal flat, not every such curve was filed as active; inconclusive = small, poorly fitted or top-dose-only effect, or effect the other way, or a change in a side signal; inactive = no such curve, though single readings can be large or run the other way; also: % of control where 0% means no effect
Target sequence (Q99816 whole entry, looked up): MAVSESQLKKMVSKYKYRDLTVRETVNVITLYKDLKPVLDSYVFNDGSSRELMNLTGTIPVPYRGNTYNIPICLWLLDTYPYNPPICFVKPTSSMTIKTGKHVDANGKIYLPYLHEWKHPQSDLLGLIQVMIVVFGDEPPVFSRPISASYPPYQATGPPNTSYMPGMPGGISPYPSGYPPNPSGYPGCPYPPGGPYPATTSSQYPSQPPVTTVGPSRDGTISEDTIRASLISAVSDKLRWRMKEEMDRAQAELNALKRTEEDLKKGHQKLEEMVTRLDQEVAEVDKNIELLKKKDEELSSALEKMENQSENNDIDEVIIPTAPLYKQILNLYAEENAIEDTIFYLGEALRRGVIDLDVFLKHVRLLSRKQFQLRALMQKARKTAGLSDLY
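Fluorescence anisotropy tracks displacement of a FITC-tagged PTAP peptide (50 nM) from the Tsg101 binding domain (10 uM), following a 20 min room-temperature incubation at pH 7.5.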
RGS4 inh: Inhibitors of Regulator of G Protein Signaling (RGS) 4: qHTS; Regulator of G-protein signaling 4 (Homo sapiens), P49798; Transcreener GDP fluorescence polarization, RGS4-accelerated GTP hydrolysis; Potency, µM (top dose mostly 114 µM), for the others: at the top dose activity change, negative = inhibition, actives largely listed as inhibitors; hit rate 0.039% among 390,000; AID 504845, 2011; also: % is scaled to controls: 0 for no effect and ±100 for the full control effect; nearly all actives have a fitted effect of over 75% in size
Target sequence (P49798 whole entry, looked up): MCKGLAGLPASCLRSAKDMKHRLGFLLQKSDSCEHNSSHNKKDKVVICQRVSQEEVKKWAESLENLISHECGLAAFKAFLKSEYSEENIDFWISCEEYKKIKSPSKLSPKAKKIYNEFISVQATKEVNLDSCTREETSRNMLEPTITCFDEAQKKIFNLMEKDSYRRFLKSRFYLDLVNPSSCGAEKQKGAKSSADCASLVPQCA
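MLSMR compounds (23 nl, pin-transferred) preincubated 10 min at room temperature with a 500nM (2x) first reagent, then RGS4 at 900nM (2x) plus Transcreener GDP mix added; fluorescence polarization (620/688 nm) read before and after 90 min at 30 °C.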
KB-3-1 cytotox: qHTS assay for MDR1-selective chemotherapeutics: Primary screen using the parental adenocarcinoma cell KB-3-1 | KB-3-1 viability, CellTiter-Glo ATP luminescence, 72 h | Potency, µM (top dose mostly 46.1 µM), most hits filed as cytotoxic | hit rate 1.4% among 400,000; also: % is scaled to controls: 0 for no effect and ±100 for the full control effect; nearly all actives have a fitted effect of over 60% in size
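Cytotoxicity in the drug-sensitive parental line KB-3-1 was scored as loss of CellTiter-Glo luminescence following 72 h incubation with compound. Values come from curve fitting of normalized concentration-response data.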
MCF10A rerep: A quantitative high throughput screen for small molecules that induce DNA re-replication in MCF 10a normal breast cells; MCF 10A DNA re-replication, Hoechst nuclear intensity, 48 h; Potency, µM (titrated, usually from 46.1 µM), inactives show at the top dose activity, positive = re-replication, most hits filed as activators; hit rate 2.9% among 350,000; AID 624296, 2012; also: % of control where 0% means no effect; nearly all actives have a fitted effect of over 50% in size
KB-V1 cytotox: qHTS assay for MDR1-selective chemotherapeutics: Primary screen using the drug-selected MDR subline cells KB-V1 | AID 1347076, 2019 | Potency, µM (doses to about 46.1 µM), most hits filed as cytotoxic | hit rate 3.4% among 400,000 | KB-V1 MDR cells viability, CellTiter-Glo, 72 h; also: % is scaled to controls: 0 for no effect and ±100 for the full control effect; nearly all actives have a fitted effect of over 60% in size
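Readout: CellTiter-Glo luminescence, 10 min after addition. Cells: KB-V1 MDR subline, 72 h at 37 degrees C with compound. Analysis: corrected, normalized data fitted to concentration-effect curves.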
* marks the source's active call; other numbers are inactive results; i = inactive; ? = inconclusive; . = not tested or not shown; [ ] = another dose, or the depositor's remark. Hits are enriched below; roughly 6.6% of the tested compounds scored in any of these assays. Unless noted, calls follow the shape of the dose curve; as a rule, active = well fitted curve in the direction sought with a large enough effect; inconclusive = small, poorly fitted or top-dose-only effect, or another doubt; inactive = no such curve, though single readings can be large; an effect the other way counts as inactive or inconclusive. Potency is read from the fitted curve at half-maximal effect.

SMILES	SW480 rereplic	TSG101-PTAP inh	RGS4 inh	KB-3-1 cytotox	MCF10A rerep	KB-V1 cytotox
O=C(COC(=O)c1ccccc1O)NC12CC3CC(CC(C3)C1)C2	0.7%	-0.1%	-26.4%	i	3.8%	i
O=c1c2ccccc2nc2n1CCN2Cc1ccc(Cl)cc1	-12.6%	0.0%	9.5%	16.4µM*	-5.6%	4.61µM*
CCC(CC)NC(=O)c1cc2c(C)nn(Cc3ccccc3Cl)c2s1	?	-3.1%	-4.7%	?	?	14.6µM*
CC(CC(=O)NCc1ccc(Cl)cc1Cl)CC1=NS(=O)(=O)c2ccccc2N1 (stereo not given)	.	.	26.6%	i	.	?
CC1CC2(CCCC2)Nc2ccc(F)cc21 (stereo not given)	-12.1%	-6.1%	-15.2%	i	-11.9%	i
Cc1cc(C)nc(N2CCC(C(=O)NCc3cccs3)CC2)n1	-1.4%	.	15.9%	i	-2.5%	13µM*
COc1ccc(C2=Nn3c(nnc3-c3ccccc3F)SC2)cc1OC1CCCC1	?	.	-31.6%	8.2µM*	?	?
CS(=O)(=O)c1ccc2nc(NC(=O)c3ccccc3Br)sc2c1	-5.7%	-1.6%	21.0%	i	-10.6%	i
CCn1c(=O)c(C(=O)Nc2ccccc2C)c(O)c2ccccc21	-9.1%	-0.5%	0.6%	i	16.2%	i
Cc1cc(C)nc(N2CCC(C(=O)NCc3ccco3)CC2)n1	-7.2%	-0.6%	-7.7%	i	2.5%	16.4µM*
CC(=O)c1ccc(Oc2cc(C)nc(NCc3ccccc3)n2)cc1	-4.9%	-1.2%	2.9%	?	10.6%	16.4µM*
Cc1ccc(C(=O)N2N=C(c3ccc(Br)cc3)CC2c2ccccc2O)cc1 (stereo not given)	10.1%	0.0%	1.3%	?	18.4µM*	?
CCC(=O)N(C1=C(NC)C(=O)c2ccccc2C1=O)C(C)C	?	-4.4%	-5.8%	2.59µM*	5.8µM*	?
COc1ccc(-n2c(-c3ccc(Br)cc3)c[n+]3c2SC(C)C3)cc1 (stereo not given)	3.8%	-9.4%	-22.8%	5.8µM*	-1.4%	i
NCCC1CN(C(=O)OCc2ccccc2)c2ccccc21 (stereo not given)	10.3µM*	0.4%	-27.0%	i	-7.0%	i
CS(=O)(=O)c1ccc(C(=O)OCc2nnc(-c3ccc(Cl)cc3)o2)cc1[N+](=O)[O-]	?	-0.8%	-39.1%	i	3.66µM*	i
CC(C)c1cc(C(=O)Nc2sc3c(c2C#N)CCC3)no1	?	-2.4%	-38.6%	?	14.6µM*	?
O=C(Nc1ccc(OC(F)F)cc1)Nc1cccc(C(F)(F)F)c1	?	-2.2%	-15.4%	8.2µM*	?	13µM*
Oc1ccc2ccccc2c1/C=N/Nc1ccccc1	-2.9%	0.0%	?	?	9.3%	i
Cc1cc(Cl)ccc1NC(=O)C(=O)NCc1ccco1	.	.	3.7%	i	.	i
Cc1cc(NC(=O)CSc2nnc(C3COc4ccccc4O3)n2C)no1 (stereo not given)	-2.3%	-1.2%	-6.1%	i	-17.7%	i
CCn1nc(C)cc1C(=O)Sc1cccc(Cl)c1	0.1%	-2.4%	-15.6%	i	23.1µM*	i
COc1ccc(C(=O)NNC(=O)CN2CCC(n3nnc4cc(C(F)(F)F)ccc43)CC2)cc1	-3.1%	0.5%	-6.6%	i	25.4%	i
CC(=O)Nc1cccc(-c2ccnc3c2CC(C)(C(=O)NCCC(F)(F)F)O3)c1 (stereo not given)	.	.	.	?	.	i
O=C(c1ccco1)N1CCN(C(=O)c2cccs2)CC1	6.51µM*	-5.4%	25.4%	i	1.84µM*	i
SMILES	SW480 rereplic	TSG101-PTAP inh	RGS4 inh	KB-3-1 cytotox	MCF10A rerep	KB-V1 cytotox
O=c1c2ccccc2nc(-c2ccccc2)n1Cc1ccc(Cl)cc1	9.8%	-10.5%	32.3%	i	18.4µM*	i
Cc1cc2nc3ccc(=[N+](C)C)cc-3sc2cc1N	?	-0.2%	-139.6%[56.9 µM]	?	-5.5%	16.4µM*
CCCCOc1ccc(C)cc1CN(CCO)CCO	5.4%	-1.0%	16.9%	i	-0.9%	i
CC(=O)c1cccc(NS(=O)(=O)c2cc(-c3onc(C)c3C)ccc2C)c1	.	.	-17.7%	14.6µM*	.	?
CCOC(=O)c1nc(NCc2ccc(Cl)cc2)c2c(C)noc2n1	.	.	16.2%	i	.	i
CC(=O)N(Cc1ccc(F)cc1)c1cccc(C)c1C	?	-3.6%	-11.4%	i	-15.4%	?
CCN(CCCNC(=O)CN1N=C(c2ccc(OC)cc2)CCC1=O)c1cccc(C)c1	.	.	-1.6%	.	.	.
CCn1c2c(c3cc(Br)ccc31)CCC/C2=N\O	-3.4%	-2.2%	-8.4%	?	12.6µM*	?
CC(C)(C)C1CCc2onc(C(=O)N3CCOCC3)c2C1 (stereo not given)	-1.8%	0.3%	-11.7%	i	19.1%	20.6µM*
CCC(c1nnnn1Cc1ccccc1)N(Cc1ccco1)Cc1cc2cc(OC)ccc2[nH]c1=O (stereo not given)	14.5%	-6.6%	-26.0%	?	?	i
Cc1ccc(S(=O)(=O)Nc2nc3ccccc3nc2N2CCOCC2)cc1	-3.6%	-4.1%	-7.5%	i	2.7%	i
COc1ccccc1CNC(=O)c1cc(C2CC2)nc2c1cnn2C(C)C	8.9%	-6.4%	-24.8%	i	?	2.91µM*
CCc1ccc(C(C)NC(=S)NCc2ccc(F)cc2)cc1 (stereo not given)	?	-0.6%	-6.0%	?	25.9µM*	i
Cc1cc(C)n(CC(O)COc2ccc3ccccc3c2)n1 (stereo not given)	-2.1%	-3.9%	16.3%	i	-6.5%	?
CCOC(=O)C1=C(C)Nc2ccc(C)cc2S1	3.4%	-1.3%	-53.7%	i	10.0%	i
CC1=Nc2ccccc2/C1=C/c1nc(-c2ccc(C)s2)oc1O	4.2%	?	18.9%	i	3.2%	?
C=C1NN(C(C)C(=O)O)C(=O)N1c1ccc(OCc2ccccc2)cc1 (stereo not given)	.	.	.	i	.	i
Cc1ccc(OCCSCc2nnc(NC(=O)Nc3cccc(Cl)c3)s2)cc1	-2.1%	3.6%	-2.9%	5.8µM*	?	?

From PubChem BioAssay
